Results: PubChem BioAssay (Tox21)
Values joined by “and” are separate entries in the source; they are usually repeats but may differ in a detail not shown here. Identical values can stand only once. Some compounds were tested as several samples or in several runs, with calls that do not always agree. Active and inactive are the calls of the source. Where a call stands in place of a potency, no number is given. Unless noted, calls come from the whole dose curve; as a rule, active = well fitted curve in the direction sought with a large enough effect in the repeat runs; inconclusive = weak or mixed curves; inactive = no such curve, though single readings can be large; an effect the other way counts as inactive or inconclusive.

Assays:
[1] = qHTS assay to identify small molecule antagonists of the thyroid receptor (TR) signaling pathway - cell viability counter screen (AID 743064); note: nearly all actives have a fitted effect of over 50% in size; note: potency is the fitted concentration of half-maximal effect
How it was run: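 GH3.TRE-Luc cells, 4 h pre-plating; cpd + T3 1 nM final; 37 °C 23.5 h; CellTiter-Fluor 30 min; fluorescence read.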

[2] = qHTS assay to identify small molecule antagonists of the thyroid receptor (TR) signaling pathway (AID 743065); note: nearly all actives have a fitted effect of over 55% in size; note: potency is the fitted concentration of half-maximal effect
How it was run: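 GH3.TRE-Luc rat pituitary cells carrying two TR response elements driving luciferase were plated for 4 h, given compound plus 1 nM T3 (final), and incubated 23.5 h at 37 C. ONE-Glo luminescence measured reporter inhibition; CellTiter-Fluor fluorescence tracked cytotoxicity.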

[3] = tested on: thyroid hormone receptor (rat, GH3 cells); assay: qHTS assay to identify small molecule agonists of the thyroid receptor (TR) signaling pathway (AID 743066; calls by dose curve)
[4] = biological target: Estrogen receptor (Homo sapiens) (UniProt P03372); assay: qHTS assay to identify small molecule antagonists of the estrogen receptor alpha (ER-alpha) signaling pathway (AID 743069; active = well fitted curve in the direction sought with a large enough effect in the signal ratio in the repeat runs, not every such curve was filed as active; inconclusive = weak or mixed curves, or effect the other way; inactive = no such curve, though single readings can be large or run the other way; the % refers to the signal ratio; note: potency is the fitted concentration of half-maximal effect)
Chain of Estrogen receptor (Homo sapiens) (P03372 whole entry, looked up): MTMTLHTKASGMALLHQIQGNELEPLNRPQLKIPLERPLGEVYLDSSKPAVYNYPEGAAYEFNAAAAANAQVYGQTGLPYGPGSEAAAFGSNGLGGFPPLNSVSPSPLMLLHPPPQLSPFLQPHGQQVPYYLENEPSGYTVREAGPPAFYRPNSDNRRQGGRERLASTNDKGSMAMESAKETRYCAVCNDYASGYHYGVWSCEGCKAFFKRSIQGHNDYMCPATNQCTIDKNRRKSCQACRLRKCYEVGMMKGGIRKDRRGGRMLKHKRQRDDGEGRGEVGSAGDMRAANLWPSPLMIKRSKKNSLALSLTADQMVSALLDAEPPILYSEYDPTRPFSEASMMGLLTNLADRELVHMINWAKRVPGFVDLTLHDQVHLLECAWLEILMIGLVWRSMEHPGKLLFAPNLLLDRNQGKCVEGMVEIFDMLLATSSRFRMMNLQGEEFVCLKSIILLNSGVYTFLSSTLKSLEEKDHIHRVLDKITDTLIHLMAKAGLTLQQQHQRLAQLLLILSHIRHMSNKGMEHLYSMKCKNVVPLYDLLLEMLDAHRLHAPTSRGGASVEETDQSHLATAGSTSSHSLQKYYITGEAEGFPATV
How it was run: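 A 17beta-estradiol challenge was applied right after compound transfer to ER-alpha-UAS-bla HEK293 cells previously kept in charcoal-stripped serum. Plates stood 18 hr at 37C and 5% CO2; fluorescence was read following 2 hr FRET substrate loading at room temperature.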

[5] = qHTS assay to identify small molecule antagonists of the estrogen receptor alpha (ER-alpha) signaling pathway - cell viability counter screen (AID 743074; calls by dose curve;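 note: HEK293 cells carrying ER-alpha-UAS-bla reporter stimulated with 17beta-estradiol; nearly all actives have a fitted effect of over 45% in size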; note: potency is the fitted concentration of half-maximal effect)
[6] = biological target: Estrogen receptor (Homo sapiens) (UniProt P03372); assay: qHTS assay to identify small molecule agonists of the estrogen receptor alpha (ER-alpha) signaling pathway (AID 743075; calls by dose curve;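 note: HEK293 GripTite cells with ER-alpha and UAS-driven beta-lactamase reporter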; note: potency is the fitted concentration of half-maximal effect)
[7] = biological target: Estrogen receptor (Homo sapiens) (UniProt P03372); assay: qHTS assay to identify small molecule agonists of the estrogen receptor alpha (ER-alpha) signaling pathway using the BG1 cell line (AID 743079); note: nearly all actives have a fitted effect of over 20% in size; note: potency is the fitted concentration of half-maximal effect
[8] = qHTS assay to identify small molecule antagonists of the estrogen receptor alpha (ER-alpha) signaling pathway using the BG1 cell line (AID 743080; calls by dose curve;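 note: BG1 cells stimulated with 17beta-estradiol alongside compound; nearly all actives have a fitted effect of over 25% in size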; note: potency is the fitted concentration of half-maximal effect)
How it was run: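 Endogenous full-length ER-alpha in BG1-Luc-4E2 cells drives a stably integrated 4×ERE luciferase gene; compounds were tested against 17beta-estradiol over 21.5 h, with luminescence and multiplexed viability fluorescence recorded.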

[9] = qHTS assay to identify small molecule antagonists of the estrogen receptor alpha (ER-alpha) signaling pathway using the BG1 cell line - cell viability counter screen (AID 743081);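 note: compound given together with 17beta-estradiol as the ER stimulus; nearly all actives have a fitted effect of over 45% in size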; note: potency is the fitted concentration of half-maximal effect
Aromatase (Homo sapiens) = Aromatase (Homo sapiens) (UniProt P11511); assay: qHTS assay to identify aromatase inhibitors (AID 743083); note: nearly all actives have a fitted effect of over 55% in size; note: potency is the fitted concentration of half-maximal effect
Chain of Aromatase (Homo sapiens) (P11511 whole entry, looked up): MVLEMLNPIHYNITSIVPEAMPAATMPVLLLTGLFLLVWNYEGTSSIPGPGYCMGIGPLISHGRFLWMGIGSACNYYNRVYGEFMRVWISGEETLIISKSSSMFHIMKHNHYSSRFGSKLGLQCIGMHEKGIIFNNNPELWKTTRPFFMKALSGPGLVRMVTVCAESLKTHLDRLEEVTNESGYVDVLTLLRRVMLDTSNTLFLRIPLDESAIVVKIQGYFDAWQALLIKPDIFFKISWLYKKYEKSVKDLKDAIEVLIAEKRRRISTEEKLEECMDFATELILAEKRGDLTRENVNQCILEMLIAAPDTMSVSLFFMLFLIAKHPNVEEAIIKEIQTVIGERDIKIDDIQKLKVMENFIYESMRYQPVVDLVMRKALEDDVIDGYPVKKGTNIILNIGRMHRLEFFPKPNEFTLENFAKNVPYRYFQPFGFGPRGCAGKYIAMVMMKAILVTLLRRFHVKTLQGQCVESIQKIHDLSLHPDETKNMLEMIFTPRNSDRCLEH

[10] = qHTS assay to identify aromatase inhibitors - cell viability counter screen (AID 743084);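 note: cells stimulated with testosterone during compound exposure; nearly all actives have a fitted effect of over 55% in size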; note: potency is the fitted concentration of half-maximal effect
[11] = biological target: Aryl hydrocarbon receptor (Homo sapiens) (UniProt P35869); assay: qHTS assay to identify small molecule that activate the aryl hydrocarbon receptor (AhR) signaling pathway (AID 743085); note: nearly all actives have a fitted effect of over 15% in size; note: potency is the fitted concentration of half-maximal effect;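 for activation: HG2L7.5c1 human HepG2 liver cells with stably integrated DRE-driven firefly reporter; series mostly up to about 70 µM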
Chain of Aryl hydrocarbon receptor (Homo sapiens) (P35869 whole entry, looked up): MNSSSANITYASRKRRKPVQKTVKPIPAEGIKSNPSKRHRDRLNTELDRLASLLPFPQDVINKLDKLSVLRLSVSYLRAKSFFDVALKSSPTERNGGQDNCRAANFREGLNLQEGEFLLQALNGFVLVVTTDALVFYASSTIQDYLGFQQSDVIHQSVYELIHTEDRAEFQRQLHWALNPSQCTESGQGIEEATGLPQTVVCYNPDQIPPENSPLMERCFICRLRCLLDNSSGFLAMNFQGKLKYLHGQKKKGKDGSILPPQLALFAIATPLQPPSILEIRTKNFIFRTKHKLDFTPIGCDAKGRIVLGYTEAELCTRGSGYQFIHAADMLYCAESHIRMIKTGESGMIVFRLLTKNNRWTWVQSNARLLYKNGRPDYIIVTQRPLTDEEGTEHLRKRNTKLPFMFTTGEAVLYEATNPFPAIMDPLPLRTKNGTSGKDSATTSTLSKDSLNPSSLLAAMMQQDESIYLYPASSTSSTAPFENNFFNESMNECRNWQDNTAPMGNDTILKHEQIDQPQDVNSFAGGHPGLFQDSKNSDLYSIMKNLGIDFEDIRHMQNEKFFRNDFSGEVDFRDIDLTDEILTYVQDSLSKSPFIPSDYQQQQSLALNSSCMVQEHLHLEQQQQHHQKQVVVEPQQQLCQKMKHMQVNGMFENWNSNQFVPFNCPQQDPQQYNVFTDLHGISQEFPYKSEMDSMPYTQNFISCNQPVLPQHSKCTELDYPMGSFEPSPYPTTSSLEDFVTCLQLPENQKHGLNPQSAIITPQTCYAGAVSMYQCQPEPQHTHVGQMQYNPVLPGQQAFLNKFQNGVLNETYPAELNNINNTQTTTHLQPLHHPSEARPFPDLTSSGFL
How it was run: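 Luminescence read-out: ONE-Glo reagent, 30 min at room temperature, in HG2L7.5c1 HepG2 reporter cells treated 24 h at 37C. Viability was measured beforehand by CellTiter-Fluor fluorescence after 30 min at 37C.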

[12] = qHTS assay to identify small molecule that activate the aryl hydrocarbon receptor (AhR) signaling pathway - cell viability counter screen (AID 743086); note: nearly all actives have a fitted effect of over 45% in size; note: potency is the fitted concentration of half-maximal effect
How it was run: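 HepG2-AhR-luc (HG2L7.5c1) cells, 4000/well, were preincubated 5 h at 37C, exposed to compound in qHTS format for 24 hr at 37C, then given CellTiter-Fluor for 30 min; viability was read as fluorescence in the reporter wells.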

[13] = biological target: Peroxisome proliferator-activated receptor gamma (Homo sapiens) (UniProt P37231); assay: qHTS assay to identify small molecule agonists of the peroxisome proliferator-activated receptor gamma (PPARg) signaling pathway (AID 743094; active = well fitted activation curve with a large enough effect in the signal ratio in the repeat runs, not every such curve was filed as active; inconclusive = weak or mixed curves, or effect the other way; inactive = no such curve, though single readings can be large or run the other way; the % refers to the signal ratio)
Chain of Peroxisome proliferator-activated receptor gamma (Homo sapiens) (P37231 whole entry, looked up): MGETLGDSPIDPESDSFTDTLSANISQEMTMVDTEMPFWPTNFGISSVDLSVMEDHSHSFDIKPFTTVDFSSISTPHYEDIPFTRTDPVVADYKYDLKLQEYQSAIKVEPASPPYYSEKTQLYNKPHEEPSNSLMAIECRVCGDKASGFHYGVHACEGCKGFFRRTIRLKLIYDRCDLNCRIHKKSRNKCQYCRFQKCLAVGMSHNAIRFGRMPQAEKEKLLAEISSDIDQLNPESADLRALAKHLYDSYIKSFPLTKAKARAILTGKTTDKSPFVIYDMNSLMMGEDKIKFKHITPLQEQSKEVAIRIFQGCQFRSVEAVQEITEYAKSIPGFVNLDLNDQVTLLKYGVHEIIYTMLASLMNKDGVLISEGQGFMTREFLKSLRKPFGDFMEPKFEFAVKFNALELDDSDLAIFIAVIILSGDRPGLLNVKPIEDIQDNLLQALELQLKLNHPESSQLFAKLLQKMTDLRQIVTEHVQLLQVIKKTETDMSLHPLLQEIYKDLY
How it was run: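 Cells from the PPARg UAS-bla HEK293H line are plated and incubated 5 h at 37C. Compounds in DMSO are pinned in and left 17 h at 37C. LiveBLAzer B/G substrate is then added for 1 h at room temperature before fluorescence is measured.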

[14] = biological target: Peroxisome proliferator-activated receptor gamma (Homo sapiens) (UniProt P37231); assay: qHTS assay to identify small molecule antagonists of the peroxisome proliferator-activated receptor gamma (PPARg) signaling pathway (AID 743191; calls by dose curve; note: series mostly up to about 63 µM; nearly all actives have a fitted effect of over 30% in size)
How it was run: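 GeneBLAzer PPARg UAS-bla HEK293H cells carrying a UAS-driven beta-lactamase reporter were plated at 3000 cells/well, preincubated 5 h at 37C, then given compound for 17 h at 37C; LiveBLAzer B/G FRET substrate was read after 1 h at room temperature.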

[15] = qHTS assay to identify small molecule antagonists of the peroxisome proliferator-activated receptor gamma (PPARg) signaling pathway - cell viability counter screen (AID 743194); note: nearly all actives have a fitted effect of over 55% in size
How it was run: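 PPARg-UAS-bla HEK293H cells were plated, rested 5 h at 37 C, then treated with compounds plus rosiglitazone (50 nM final) for 17 h at 37 C; viability was then read by CellTiter-Glo luminescence after 30 min at room temperature.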

[16] = qHTS assay for small molecule agonists of the antioxidant response element (ARE) signaling pathway (AID 743202; active = well fitted activation curve with a large enough effect in the signal ratio in the repeat runs, not every such curve was filed as active; inconclusive = weak or mixed curves, or effect the other way; inactive = no such curve, though single readings can be large or run the other way; the % refers to the signal ratio; note: potency is the fitted concentration of half-maximal effect)
How it was run: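 Following a 16 h, 37 C exposure of reporter HepG2 cells (ARE-driven beta-lactamase, 2,000 cells/well) to compounds, FRET substrate was applied for 2 h at room temperature and fluorescence intensity recorded.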

[17] = qHTS assay for small molecule agonists of the antioxidant response element (ARE) signaling pathway - cell viability counter screen (AID 743203; calls by dose curve; note: nearly all actives have a fitted effect of over 55% in size; note: potency is the fitted concentration of half-maximal effect)
How it was run: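 Cytotoxicity was tested in parallel with the ARE reporter screen. ARE-bla HepG2 cells were exposed to compounds for 16 hrs, and viability was taken from CellTiter-Glo luminescence.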

[18] = qHTS assay for small molecule activators of the heat shock response signaling pathway (AID 743210; active = well fitted activation curve with a large enough effect in the signal ratio in the repeat runs, with a control signal flat, not every such curve was filed as active; inconclusive = weak or mixed curves; the % refers to the signal ratio; note: series mostly up to about 63 µM)
How it was run: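 Heat shock element–beta-lactamase HeLa reporter cells; qHTS with compounds for 5 h at 37 C; detection by FRET substrate fluorescence after 2.5 h at RT.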

[19] = qHTS assay for small molecule activators of the heat shock response signaling pathway - cell viability counter screen (AID 743209); note: nearly all actives have a fitted effect of over 50% in size; note: potency is the fitted concentration of half-maximal effect
How it was run: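 Cytotoxicity counter screen run in parallel with the HSE beta-lactamase reporter, using the same wells. HeLa HSE-bla cells received compound for 5 h at 37 C; ATP-based CellTiter-Glo luminescence was measured after 30 min at room temperature.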

Compound	Potency [1]	Potency [2]	Potency [3]	Potency [4]	Potency [5]	Potency [6]	Potency [7]	Potency [8]	Potency [9]	Potency (Aromatase (Homo sapiens))	Potency [10]	Potency [11]	Potency [12]	outcome [13]	Potency [14]	Potency [15]	Potency [16]	Potency [17]	outcome [18]	Potency [19]
CN(C)C	inactive	inactive	inactive	inactive	inactive	inactive	inactive	inactive	inactive	inactive	inactive	inactive	inactive	inactive	inactive	inactive	inactive	inactive	inactive	–
CCC(Cc1c(I)cc(I)c(N)c1I)C(=O)O (configuration not stated)	inactive	inactive	inactive	inactive and 47.5 µM [inconclusive] (active)	inactive	8.11 µM [inconclusive] (active) and 5.32 µM [activator] (active)	inactive	inactive	inactive	inactive	inactive	inactive	inactive	inactive	–	inactive	23.6 µM (active)	inactive	inactive	inactive
CC(=O)Oc1c(C)c(C)c2c(c1C)CC[C@@](C)(CCC[C@H](C)CCC[C@H](C)CCCC(C)C)O2	inactive	inactive	inactive	inactive	inactive	inactive	inactive	inactive	inactive	inactive	inactive	inactive	inactive	inactive	inactive	inactive	inactive	inactive	inactive	–
CCCCCC1C(=O)CCC1CC(=O)OC (configuration not stated)	inactive	inactive	inactive	inactive	inactive	inactive	inactive	inactive	inactive	inactive	inactive	inactive	inactive	inactive	inactive	inactive	inactive	inactive	–	–
CCCCCC=O	inactive	inactive	inactive	inactive	inactive	inactive	inactive	inactive	inactive	–	–	inactive	inactive	inactive	–	inactive	inactive	inactive	inactive	inactive
CNC[C@H](O)c1ccc(O)c(O)c1	inactive	inactive	inactive	inactive	inactive	inactive	inactive	inactive	inactive	inactive	inactive	–	inactive	inactive	inactive	inactive	inactive	inactive	inactive	inactive
O=C(O)CCCC(=O)O	inactive	inactive	inactive	inactive	–	inactive	inactive	inactive	inactive	inactive	inactive	inactive	inactive	inactive	inactive	inactive	inactive	inactive	inactive	inactive
C=C[Si](OCCOC)(OCCOC)OCCOC	inactive	inactive	inactive	inactive	inactive	inactive	inactive	inactive	inactive	inactive	inactive	–	inactive	inactive	inactive	inactive	inactive	inactive	inactive	inactive
O=Cc1ccccc1C=O	10.6 µM (active) and 2.43 µM (active)	9.44 µM (active) and 2.17 µM (active)	inactive	inactive	inactive	23.9 µM [activator] (active) and inactive	21.1 µM (active) and 30.6 µM (active)	–	inactive	inactive and 8.63 µM (active)	17.2 µM (active)	inactive	inactive	–	inactive	–	inactive	12.2 µM (active) and inactive	inactive	inactive
COc1cc([C@H]2Oc3cc([C@H]4Oc5cc(O)cc(O)c5C(=O)[C@@H]4O)ccc3O[C@@H]2CO)ccc1O	inactive	inactive	inactive	–	inactive	inactive	inactive	inactive	inactive	inactive	inactive	inactive	inactive	inactive	inactive	inactive	–	inactive	inactive	–
[O-]/[N+](=N\O)c1ccccc1	inactive	inactive	inactive	inactive	–	inactive and 55 µM [activator] (active)	61.1 µM (active)	–	inactive	inactive	inactive	30.6 µM (active)	inactive	inactive	inactive	inactive	–	inactive	inactive	–
COC(=O)CC(=O)OC	inactive	inactive	inactive	inactive	inactive	inactive	inactive	inactive	inactive	inactive	inactive	inactive	inactive	inactive	inactive	inactive	inactive	inactive	inactive	inactive
CCCCCCCCCCCCO	inactive	–	inactive	inactive	inactive	inactive	inactive	inactive	inactive	inactive	inactive	inactive	inactive	inactive	inactive	inactive	inactive	inactive	inactive	inactive
c1ccc2c(c1)[nH]c1ccccc12	inactive	–	inactive	inactive	inactive	inactive	inactive	inactive	inactive	inactive	inactive	inactive	inactive	inactive	inactive	inactive	inactive	inactive	inactive	–
C1COCCN1	inactive	–	inactive	inactive	inactive	inactive	inactive	inactive	inactive	inactive	inactive	–	inactive	–	–	inactive	inactive	inactive	inactive	inactive
Nc1cc(Cl)c(N)c(Cl)c1	inactive	–	inactive	inactive	inactive	inactive	inactive	34.1 µM (active) and inactive	inactive	inactive	inactive	27.1 µM (active) and 21.7 µM (active)	inactive	inactive	inactive	inactive	27.3 µM (active)	inactive	inactive	inactive
COc1ccc(C(=O)c2ccccc2O)c(O)c1	inactive	inactive	inactive	–	inactive	–	–	–	inactive	inactive	inactive	inactive	inactive	inactive	–	inactive	inactive	inactive	inactive	–
CC(C)(C)c1cccc(C(C)(C)C)c1O	inactive	–	inactive	inactive	inactive	inactive	inactive	inactive	inactive	inactive	inactive	inactive	inactive	inactive	inactive	inactive	inactive	inactive	inactive	inactive
CCC(=O)O[C@H]1[C@H](O[C@@H]2[C@@H](C)[C@H](O[C@H]3C[C@@](C)(OC)[C@@H](O)[C@H](C)O3)[C@@H](C)C(=O)O[C@H](CC)[C@@](C)(O)[C@H](O)[C@@H](C)C(=O)[C@H](C)C[C@@]2(C)O)O[C@H](C)C[C@@H]1N(C)C	13.3 µM (active) and 36.1 µM (active)	11.9 µM (active) and 36.1 µM (active)	inactive	–	inactive	–	–	–	26.6 µM (active) and 32.2 µM (active)	inactive	18.1 µM (active)	inactive	–	inactive	–	inactive	inactive	40.5 µM (active) and inactive	inactive	–
O=C(O)CCCCCCCCCCCC(=O)O	inactive	inactive	inactive	–	inactive and 4.36 µM (active)	–	–	–	inactive	inactive	inactive	–	inactive	inactive	inactive	inactive	inactive	inactive	inactive	–
COc1ccc(-c2coc3cc(O)cc(O)c3c2=O)cc1	inactive	61.1 µM (active)	inactive	–	–	6.97 µM [inconclusive] (active) and 13.8 µM [activator] (active)	436 nM (active) and 864 nM (active)	–	inactive	inactive	–	–	inactive	–	inactive	inactive	–	inactive	inactive	inactive
CC1=CC(C)(C)Nc2ccccc21	inactive	–	inactive	inactive	inactive	inactive	inactive	inactive	inactive	–	inactive	–	inactive	inactive	inactive	inactive	inactive	inactive	inactive	–
CCCCCCOCCOCCO	inactive	inactive	inactive	–	inactive	–	–	–	inactive	inactive	inactive	–	inactive	–	–	inactive	inactive	inactive	inactive	inactive
CCCCCCCC/C=C\CCCCCCCC(=O)O	inactive	–	inactive	inactive	inactive	inactive	inactive	inactive	inactive	inactive	inactive	–	inactive	inactive	–	inactive	inactive	inactive	–	inactive and 34.7 µM (active)
Nc1ccc2c(O)cc(S(=O)(=O)O)cc2c1	inactive	54.5 µM (active)	inactive	–	inactive	–	–	–	inactive	inactive	inactive	–	9.7 µM (active)	–	–	inactive	–	inactive	inactive	–
Nc1ccc2c(c1)C(=O)c1ccccc1C2=O	inactive	inactive	inactive	–	–	inactive	268 nM (active) and 686 nM (active)	–	inactive	inactive	60 µM (active) and inactive	–	60 µM (active)	inactive	inactive	inactive	–	inactive	inactive	–
CC(=O)[C@H]1CC[C@H]2[C@@H]3CC=C4C[C@@H](O)CC[C@]4(C)[C@H]3CC[C@]12C	inactive	–	inactive	inactive	inactive	952 nM [inconclusive] (active) and 3.46 µM [inconclusive] (active)	596 nM (active) and 5.44 µM (active)	inactive	inactive	inactive	inactive	–	inactive	inactive	–	inactive	12.2 µM (active)	inactive	inactive	inactive
CC1(C)C(C=C(Cl)Cl)C1C(=O)OCc1cccc(Oc2ccccc2)c1 (configuration not stated)	inactive	–	inactive	inactive	inactive	inactive	inactive	inactive	inactive	inactive	inactive	inactive	inactive	–	–	inactive	inactive	inactive	inactive	inactive
C/C=C/C(=O)N(CC)c1ccccc1C	inactive	–	inactive	inactive	inactive	inactive	inactive	inactive	inactive	inactive	inactive	inactive	inactive	inactive	inactive	inactive	inactive	inactive	inactive	inactive
